Measurements from PubChem BioAssay (NCI).
“And” between values parts separate entries of the source, which are not always exact repeats. Equal values may be shown once. Compounds without any hit were thinned out: in the full panel of roughly 83,000, 20% have a hit.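 Percent growth is the endpoint: 0 to 100 indicates growth inhibition (40 means 60% inhibition), 0 means no net growth, and negative values indicate cell death.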 The source made the active and inactive calls. Rule for the calls: active = growth percent below 10; inactive = the rest.

system: HL-60(TB) leukemia; assay: NCI-60 one-dose screen, 48 h (100 = growth as untreated, 0 = no growth, -100 = all killed); conditions: 10 µM unless noted

How did the growth turn out when `COc1ccc(-c2cnc(-c3ccc(F)cc3)[nH]2)cc1` was run?
The growth was 74.9% (inactive).

With `O=C1c2cc(Cl)ccc2S(=O)(=O)c2c(NCCCNCCO)nc3ccccc3c21` as the compound, how does the growth read?
Its growth is -27% (active).

With `C=C(C)[C@@H]1CC[C@@]2(C(=O)O)CC[C@]3(C)C(CCC4[C@@]5(C)CCC(OS(=O)(=O)c6ccccc6)C(C)(C)C5CC[C@]43C)C12` (some centres undefined) as the compound, how does the growth read?
The growth was 21.4% (inactive).

With `CCCCCCCCCCCCCCCCSC(=NCC)NCC` as the compound, how does the growth read?
Its growth is -59.1% (active).

How did the growth turn out when `CCC(C(=O)[C@@H](C)[C@@H](O)[C@H](C)[C@@H]1O[C@@H]([C@@H](CC)C(=O)ONC(=O)c2ccccc2)CC[C@@H]1C)[C@H]1O[C@]2(C=CC(=O)[C@]3(CC[C@@](C)([C@H]4CC[C@](O)(CC)[C@H](C)O4)O3)O2)[C@H](C)C[C@@H]1C` (some centres undefined) was run?
Its growth is -63.9% (active).

How did the growth turn out when `O=C1C=CC[C@H](/C=C/c2ccccc2)O1` was run?
The growth was 13.5% (inactive) and -34.5% (active).

Which growth does the source give for `CSc1oc(C)nc1[P+](c1ccccc1)(c1ccccc1)c1ccccc1` here?
The growth was 46.5% (inactive).

For `Cc1ccc(NC(=O)Nc2ccc(-c3cccnc3)cc2N2CCC(CO)CC2)cc1`, which growth is on record?
The growth was 13.9% (inactive).

Which growth does the source give for `COCCNC(=O)c1ccc(-c2nc3ccc4[nH]ncc4c3c3c2CCCC3)cc1` here?
The growth was 11.4% (inactive).

Which growth does the source give for `COc1cc2oc(-c3cccc(NC(=O)c4cccc(Br)c4)c3)cc(=O)c2c(OC)c1OC` here?
The growth was 65.5% (inactive).

With `Cc1cc(Nc2cccc(C(F)(F)F)c2)n2c(nc3ccccc32)c1C#N` as the compound, how does the growth read?
The growth was 31.8% (inactive).

Which growth does the source give for `COc1ccccc1CNC(=O)C1c2ccccc2C(=O)N(CC(C)C)C1c1cccs1` (centres undefined) here?
The growth was 67.9% (inactive).

For `Cn1c(-c2c(N)n(CCCN3CCOCC3)c3nc(C#N)c(C#N)nc23)nc2ccccc21`, which growth is on record?
The growth was -82.3% (active).

With `CCN1CCN(C(=O)[C@]23CCC(C)(C)C[C@@H]2C2=CC[C@@H]4[C@@]5(C)CCC(=O)C(C)(C)[C@@H]5CC[C@@]4(C)[C@]2(C)CC3)CC1` as the compound, how does the growth read?
The growth was -35.8% (active).

`OCCN1CCN(CCCN2c3ccccc3Sc3ccc(Cl)cc32)CC1` was tested. Which growth did it give?
Its growth is 85.8% (inactive) and 73.9% (inactive).

`c1ccc2c(c1)cnc1ccccc12` was tested. Which growth did it give?
The growth was 94.9% (inactive).

How did the growth turn out when `CC(C)=CCc1cc2c(cc1O)C1=C(C(=O)C3=C(NCCS3(=O)=O)C1=O)C(C=C(C)C)O2` (centres undefined) was run?
The growth was -35.2% (active).

For `O=C(/C=C\c1ccnc2ccccc12)c1ccc([N+](=O)[O-])cc1`, which growth is on record?
Its growth is 47.1% (inactive) and 30.4% (inactive).

With `C[N+](C)(C)c1ncnc2nc[nH]c12` as the compound, how does the growth read?
The growth was 91.8% (inactive).

For `COc1ccc(C(=O)Nc2ncc(Cc3ccc(F)cc3)s2)cc1`, which growth is on record?
The growth was -2.26% (active).

For `CCOC(=O)c1cc(-c2cccnc2)nc2c(Cl)cc(Cl)cc12`, which growth is on record?
The growth was 108% (inactive).

How did the growth turn out when `COc1ccc(S(=O)(=O)N2CCOCC2)cc1NC(=O)c1[nH]c(C)c2c1CCCCC2=O` was run?
Its growth is 99.6% (inactive) and 15% (inactive).

With `N/C(=N\N=C\c1cc2ccccc2s1)N/N=C/c1cc2ccccc2s1` as the compound, how does the growth read?
The growth was 94.4% (inactive).

`CC(=O)C1CCC2C3CC=C4CC(SC(=N)N)CCC4(C)C3CCC12C` (centres undefined) was tested. Which growth did it give?
Its growth is -17.6% (active).

How did the growth turn out when `COc1cc(/C=N/NC(=O)c2cnn3c2NC(c2ccccc2)C3)ccc1OC1CCCC1` (centres undefined) was run?
The growth was 40.8% (inactive).

Which growth does the source give for `O=c1c2c([nH]c3ccccc13)CCCC2` here?
The growth was 97.6% (inactive) and 5.42% (active).

Which growth does the source give for `c1cnc2[nH]cc(-c3csc(-c4cn(CCCN5CCOCC5)c5ccccc45)n3)c2c1` here?
Its growth is 35.8% (inactive).

With `CN(C)CCCOc1ccc(OCCCN(C)C)c2c1C(=O)c1ccccc1C2=O` as the compound, how does the growth read?
Its growth is 5.97% (active).

Which growth does the source give for `CC(C)[C@@]12C[C@@H](OC(=O)C3CO3)[C@@](C)(O1)[C@@H]1CC[C@@H](C)[C@H]1[C@@H]2OC(=O)/C=C/c1ccccc1` (some centres undefined) here?
Its growth is 93.3% (inactive).

`O=C1CCC(NC(=S)Nc2ccccc2)N1` (centres undefined) was tested. Which growth did it give?
The growth was 99.2% (inactive).

How did the growth turn out when `N#Cc1cccc(/C=C(/C(=O)c2ccccc2)c2ccccc2)c1` was run?
The growth was 43.7% (inactive).

Which growth does the source give for `Cc1ccc2c(c1)C(=O)/C(=C\Nc1ccc(C(N)=O)cc1)C(O)O2` (centres undefined) here?
Its growth is 130% (inactive).

`CNCCNc1nc2ccccc2c2c(=O)c3cc(F)ccc3oc12` was tested. Which growth did it give?
Its growth is 95.4% (inactive).

`Nc1nc(Cl)c2ncn(Cc3cc4c(cc3I)OCO4)c2n1` was tested. Which growth did it give?
The growth was 52.3% (inactive).

For `O=c1[nH]nnc2cc(Cl)ccc12`, which growth is on record?
The growth was 108% (inactive) and 100% (inactive).

`COc1cccc2cc(-c3cc4ccccc4[nH]3)c(=NC(=O)c3ccc(Cl)cc3)oc12` was tested. Which growth did it give?
Its growth is 72.1% (inactive).

With `COC(=O)[C@H](NC(=O)C1(C)CCC[C@]2(C)[C@H]3C[C@H]4C(C(C)C)=C[C@]3(CC[C@@H]12)[C@@H]1C(=O)CCC(=O)[C@@H]14)C(C)C` (some centres undefined) as the compound, how does the growth read?
Its growth is 103% (inactive).

`COc1cc2nc(N3CCC[C@@H](NC(=O)C4COc5ccccc5O4)C3)nc(N)c2cc1OC` (some centres undefined) was tested. Which growth did it give?
The growth was 105% (inactive) and 102% (inactive).

Which growth does the source give for `COc1cccc(-c2nn(-c3ccccc3)cc2-c2ccnc(NCCNS(=O)(=O)c3cccc(F)c3)c2)c1` here?
Its growth is 5.83% (active).
